# bovine MsrA act = bovine MsrA enzyme activators, primary screen, biochemical, absorbance, HTS; Methionine sulfoxide reductase A (Bos taurus); purified bovine MsrA, absorbance read-out; activation, % at 10.6 µM; 0.3% of 360,000 active; AID 602163, 2012; in the data active = activation above about 7.5%;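 note: 0% = vehicle and 100% = reference activator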
# DSG3 Ab inh = inhibitors of pemphigus antibody binding to DSG3, primary screen, biochemical, bead-based, flow cytometry, scFv-GFP | AID 588358, 2011 | binding (percent of control), % at 10 µM | Desmoglein-3 (Homo sapiens), P32926 | DSG3-coupled beads, scFv-anti-DSG3-GFP binding; active compounds read low | 0.48% of 310,000 active;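 active = binding more than 3 SD below its plate's average and above zero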;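 note: hits lower antibody fragment binding to DSG3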
# DAGLB inhibitor = DAGLB lipase inhibitors, primary screen, biochemical, fluorescence, HTS. HEK293T DAGLB membrane lysate, EnzChek fluorogenic substrate. inhibition, % at 5.17 µM. 0.059% of 340,000 active; in the data active = inhibition above about 34%;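 note: 0% = enzyme with vehicle and 100% = wells lacking enzyme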
# NadD block = inhibitors of S. aureus NadD, primary screen, biochemical, colorimetric, uHTS; Nicotinate-nucleotide adenylyltransferase NadD (Staphylococcus aureus N315); purified NadD enzyme, colorimetric absorbance read-out; inhibition, % at 20 µM; 0.78% of 360,000 active; in the data active = inhibition above about 26%
# rCAG RNA binder = binders of r(CAG) RNA repeats, primary screen, biochemical, fluorescence. r(CAG) RNA repeat, TO-PRO-1 dye displacement fluorescence. inhibition, % at 3 µM. 1.3% of 370,000 active. AID 651821, 2012;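 active = inhibition above the plate cutoff, the mean of all test compounds on that plate plus 3 SD, cut at about 35% in these data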;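 note: 0% = DMSO alone and 100% = 100 µM mitoxantrone as full dye displacement; higher means more dye released from RNA so lower well fluorescence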
# MsrA inhibitor = bovine MsrA enzyme inhibitors, primary screen, biochemical, absorbance, HTS | Methionine sulfoxide reductase A (Bos taurus) | purified bovine MsrA, absorbance read-out | inhibition, % at 15.5 µM | 0.75% of 360,000 active | AID 651718, 2012; in the data active = inhibition above about 4.5%;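 note: 0% = vehicle wells with enzyme and 100% = reference inhibitor wells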
# rCAG binder conf = small molecules binding CAG repeat RNA – biochemical, fluorescence, confirmation; shares compounds with rCAG RNA binder; r(CAG) RNA repeat, TO-PRO-1 dye displacement fluorescence; inhibition, % at 3 µM; 70% of 4,300 active; AID 652065, 2013;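 active = inhibition above a per-plate cutoff, the mean inhibition of sample wells plus 3 SD, cut at about 35% in these data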;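 note: loss of TO-PRO-1 fluorescence as compound displaces dye from 1x1 AA loop RNA; 0% = DMSO only wells and 100% = 100 µM mitoxantrone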
# DNA CAG counter = displacement of TO-PRO-1 from CAG DNA duplex, counter-screen for rCAG RNA repeat binder project, biochemical, fluorescence, TO-PRO-1 dye, d(CAG) DNA oligo. AID 652068, 2013. 94% of 4,300 active. d(CAG) DNA oligo TO-PRO-1 dye displacement. inhibition, % at 3 µM. shares compounds with rCAG RNA binder;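 active = inhibition above its plate's cutoff, the mean test-well inhibition plus 3 SD, cut at about 4.8% in these data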;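 note: 0% = DNA dye mix with DMSO and 100% = 100 µM mitoxantrone; hits displace the dye from DNA and so lower well fluorescence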
# Active calls of the source: *; x = not tested or not shown. In the library only some 3.2% were active in any assay of this set; here they are far more common.
SMILES,bovine MsrA act,DSG3 Ab inh,DAGLB inhibitor,NadD block,rCAG RNA binder,MsrA inhibitor,rCAG binder conf,DNA CAG counter
COc1ccc(/C=N/NC(=O)c2c(C)nc3ccccn23)cc1[N+](=O)[O-],-3,98,1,-1,-3,2,x,x
Cc1ccnc2c(N3C(=O)C4C5c6ccccc6C(c6ccccc65)C4C3=O)cccc12 (stereo unspecified),-5,103,-4,3,47*,1,3,4.4*
CC1(C(=O)NS(=O)(=O)c2ccccc2Cl)CCN1C(=O)C1(c2ccc(Cl)cc2)CC1 (stereo unspecified),-2,x,x,2,36*,-1,28,5.1*
CC(=O)c1ccc(N2CCN(S(=O)(=O)c3c(C(=O)N4CCCCC4)c(C)n(C)c3C)CC2)cc1,-9,107,0,1,-1,2,x,x
N#Cc1c2nc3ccccc3nc2n2cc(NC(=O)c3ccc(F)cc3)ccc12,-11,68,0,7,36*,2,42*,20*
COc1cc(C(C)=O)ccc1OCC(=O)NCc1ccccc1CN1CCCC1,-3,102,0,-3,-1,0,x,x
OC(CNCC1CCCO1)Cn1c2ccc(Cl)cc2c2cc(Cl)ccc21 (stereo unspecified),0,111,-4,7,6,-1,x,x
Cc1cc(C)c2nc(NNC(=O)c3ccc(S(=O)(=O)N4CCCCC4)cc3)sc2c1,0,101,-3,19,55*,1,38*,15*
Cc1cccc(C)c1C(O)c1ncc(-c2cccc3ccccc23)[nH]1 (stereo unspecified),7,x,x,3,2,-1,x,x
O=C(Nc1cc(S(=O)(=O)N2CCOCC2)ccc1O)c1ccc2c(c1)S(=O)(=O)c1ccccc1C2=O,-8,84,16,9,43*,1,69*,31*
CCc1ccc(-c2cc(C(=O)Nc3ccc(S(=O)(=O)NC(C)=O)cc3)c3ccccc3n2)cc1,-8,63*,6,13,58*,4,63*,29*
CCOc1ccc(NC(=O)C2CCCN(S(=O)(=O)c3ccc4c(c3)C(C)(C)C(=O)N4C)C2)cc1 (stereo unspecified),-2,x,x,-1,2,1,x,x
O=S(=O)(Nc1nc2ccccc2nc1Nc1ccc2c(c1)OCCO2)c1cccs1,-5,98,5,7,91*,2,83*,51*
CCOC(=O)[C@@]12CCCC=C1N(CCc1ccc(Cl)cc1)C(=O)[C@H]2CC(=O)N1CCCCC1,x,x,x,x,3,x,x,x
COc1ccccc1COC(=O)c1cccc(S(=O)(=O)N(C)Cc2ccccc2)c1,x,x,x,x,7,x,x,x
CCn1c2ccccc2c2nc3ccccc3nc21,-2,111,-6,2,x,x,x,x
Cc1cc(SCC(=O)c2ccc(O)c(O)c2)nc2ccccc12,-4,112,17,3,35*,2,54*,23*
COC(=O)/C=C1\S/C(=N/N=C/c2ccccc2)NC1=O,-3,124,3,5,19,1,x,x
COc1ccccc1Nc1nc2ccccc2n2cnnc12,-3,103,-6,-10,77*,1,7,1
O=C(Nc1cccc([N+](=O)[O-])c1)c1cc2ccccc2cc1O,-10,83,4,16,39*,1,37*,16*
COc1ccc(Cl)cc1NC(=S)NNC(=O)c1cccs1,-6,98,5,4,36*,0,34,9.6*
O=C(O)/C(=C\c1ccc(Cl)cc1)c1ccc(S(=O)(=O)N2CCCC2)s1,-15,94,0,2,27,0,x,x
CCC(C(=O)NCc1ccccc1)n1c(CSCCOc2ccccc2)nc2ccccc21 (stereo unspecified),x,x,x,x,4,0,x,x
COc1ccc(-c2cc(-c3nnc4sc(Cc5cccs5)nn34)[nH]n2)cc1,x,x,x,x,21,x,x,x
CCCCn1c(NC(=O)c2ccccc2Cl)c(C#N)c2nc3ccccc3nc21,-1,104,17,19,91*,1,85*,58*
SMILES,bovine MsrA act,DSG3 Ab inh,DAGLB inhibitor,NadD block,rCAG RNA binder,MsrA inhibitor,rCAG binder conf,DNA CAG counter
CCc1nnc(NS(=O)(=O)c2ccc(N/C=C\C(=O)c3cccc4ccccc34)cc2)s1,-6,96,7,19,81*,4,82*,54*
CC(=O)N1CCCN(C(=O)CCn2nnc3ccccc32)CC1,x,x,x,x,3,x,x,x
COc1ccc(OCC(=O)Nc2cc(NC(=O)COc3ccc(OC)cc3)cc(C(=O)O)c2)cc1,-3,118,1,-4,38*,0,52*,17*
CN(Cc1ccccn1)C(=O)c1cc(COc2ccc(F)c(F)c2)on1,-4,97,-3,-9,-1,4,x,x
O=S(=O)(Nc1nc2ccccc2nc1Cl)c1ccc2c(c1)OCCO2,-4,100,6,-2,11,1,x,x
CCCC(=O)N1CCC[C@]2(CC[C@@H](CCC(=O)N(CC)CC)O2)C1,x,x,x,x,-2,x,x,x
Cc1ccc(S(=O)(=O)N2[C@@H](c3ccccc3)C(C(=O)O)=CC[C@H]2c2cccc(Cl)c2)cc1,-4,106,4,3,12,0,x,x
COc1ccc(/C=N/Nc2snc(SC)c2C#N)cc1OC,-4,105,7,-9,50*,3,36*,11*
CC(C)OC(=O)CCCN1C(=O)c2ccc(N)cc2C1=O,-7,107,-3,-1,-4,1,x,x
Cc1noc(NS(=O)(=O)c2ccc(N/C=C\C(=O)c3cccc4ccccc34)cc2)c1C,-5,101,11,13,72*,2,81*,46*
CCCCNC(=O)c1nc(C2CCN(S(=O)(=O)c3ccccc3C(F)(F)F)CC2)oc1-c1ccccc1,0,x,x,-6,6,0,x,x
COc1ccccc1OCC(=O)Nc1nnc(-c2ccco2)s1,-6,100,2,1,58*,1,8,3
Cc1ccc(Nc2nc(-c3cccnc3)nc3ccccc23)cc1,-4,117,-1,-9,4,0,x,x

# From PubChem
